According to PubChem BioAssay (NCATS):
Records with an inconclusive call do not appear. The source made the active and inactive calls. Calls follow the shape of the dose curve; as a rule, active = well fitted inhibition curve with a large enough effect; inconclusive = small, poorly fitted or top-dose-only effect; inactive = flat fitted curve, though single readings scatter.

Tests used:
Assay in all cases: qHTS profiling for inhibitors of Plasmodium falciparum proliferation (AID 504749); also: nearly all actives have a fitted effect of over 60% in size
Settings in all cases: P. falciparum in erythrocytes, SYBR Green DNA, 72 h; series mostly up to 28.7 µM
[1] = tested on: CP260
In short: (§1)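 Readout was DNA-dye fluorescence from lysed cultures, ex 485/em 535 nm. Parasitized red cells had grown 72 h with compound; data scaled between 0.29 uM artemisinin and DMSO wells and corrected using vehicle-only plates.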

[2] = tested on: CP262
In short: as §1

[3] = tested on: CP265
In short: as §1

[4] = tested on: CP266
In short: as §1

[5] = tested on: CP268
In short: as §1

[6] = tested on: CP269
In short: as §1

[7] = tested on: CP286
In short: as §1

[8] = tested on: CP291
In short: as §1

[9] = tested on: CP297
In short: as §1

[10] = tested on: CP305
In short: as §1

[11] = tested on: CP315
In short: as §1

[12] = tested on: CP325
In short: as §1

[13] = tested on: CP329
In short: as §1

[14] = tested on: CP335
In short: as §1

[15] = tested on: DFO2036
In short: as §1

[16] = tested on: DIV14
In short: as §1

[17] = tested on: DIV17
In short: as §1

[18] = tested on: DIV30
In short: as §1

[19] = tested on: Dd2
In short: as §1

[20] = tested on: ECU
In short: as §1

[21] = tested on: FAB9
In short: as §1

[22] = tested on: GB4
In short: as §1

[23] = tested on: HB3
In short: as §1

[24] = tested on: ICS
In short: as §1

[25] = tested on: N140
In short: as §1

[26] = tested on: P93_24
In short: as §1

[27] = tested on: P94_40
In short: as §1

[28] = tested on: PAD
In short: as §1

[29] = tested on: PC15
In short: as §1

[30] = tested on: PC26
In short: as §1

[31] = tested on: PC49
In short: as §1

[32] = tested on: SC27B
In short: as §1

[33] = tested on: TAB109
In short: as §1

[34] = tested on: TAB113
In short: as §1

[35] = tested on: TAB165
In short: as §1

[36] = tested on: W2
In short: as §1

Measured: Potency
Potency is read from the fitted curve at half-maximal effect.

C=C[C@@H]1CN2CC[C@H]1C[C@H]2[C@H](O)c1ccnc2ccccc12
active: [1] 794 nM | [2] 379 nM | [3] 891 nM | [4] 1510 nM | [5] 1200 nM | [6] 1070 nM | [7] 794 nM | [8] 675 nM | [9] 757 nM | [10] 757 nM | [11] 1200 nM | [12] 675 nM | [13] 1510 nM | [14] 757 nM | [15] 355 nM | [16] 426 nM | [17] 379 nM | [18] 757 nM | [19] 891 nM | [20] 199 nM | [21] 112 nM | [22] 169 nM | [23] 224 nM | [24] 224 nM | [25] 794 nM | [26] 447 nM | [27] 398 nM | [28] 501 nM | [29] 224 nM | [30] 426 nM | [31] 891 nM | [32] 1000 nM | [33] 178 nM | [34] 501 nM | [35] 355 nM | [36] 338 nM
